Shown are actives, neighbours in structure and some others; about 7.5% of the full set was active somewhere.
ELG1 genotoxic: inducers of genotoxicity in HEK293T ELG1-luciferase cells; Potency, µM (series often up to 46 µM), for inactives: top-dose activity change, positive = activation, hits mostly activators; HEK293T ELG1-luciferase reporter, luminescence, 16 h; 330,000 tested, 1.3% active; AID 504466; note: % of control where 0% means no effect; nearly all actives have a fitted effect of over 60% in size
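Step 1: seed 2,000 HEK293T ELG1-luciferase cells per well. Step 2: add compound or DMSO, incubate 16 hr at 37 °C. Step 3: ONE-Glo, 30 min at room temperature, read luminescence.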
FLuc modulator: counter-screen for miR-21 project: firefly luciferase inhibitors or activators; purified FLuc, Km substrates, luminescence inhibition; Potency, µM (titrated, usually from 57.5 µM), inactives show at the highest dose activity change, negative = inhibition, most hits filed as inhibitors; 360,000 tested, 6.9% active;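 note: plate controls were vehicle for no effect and reference inhibitor for full effect; nearly all actives have a fitted effect of over 55% in size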
Target sequence (P08659 whole entry, looked up): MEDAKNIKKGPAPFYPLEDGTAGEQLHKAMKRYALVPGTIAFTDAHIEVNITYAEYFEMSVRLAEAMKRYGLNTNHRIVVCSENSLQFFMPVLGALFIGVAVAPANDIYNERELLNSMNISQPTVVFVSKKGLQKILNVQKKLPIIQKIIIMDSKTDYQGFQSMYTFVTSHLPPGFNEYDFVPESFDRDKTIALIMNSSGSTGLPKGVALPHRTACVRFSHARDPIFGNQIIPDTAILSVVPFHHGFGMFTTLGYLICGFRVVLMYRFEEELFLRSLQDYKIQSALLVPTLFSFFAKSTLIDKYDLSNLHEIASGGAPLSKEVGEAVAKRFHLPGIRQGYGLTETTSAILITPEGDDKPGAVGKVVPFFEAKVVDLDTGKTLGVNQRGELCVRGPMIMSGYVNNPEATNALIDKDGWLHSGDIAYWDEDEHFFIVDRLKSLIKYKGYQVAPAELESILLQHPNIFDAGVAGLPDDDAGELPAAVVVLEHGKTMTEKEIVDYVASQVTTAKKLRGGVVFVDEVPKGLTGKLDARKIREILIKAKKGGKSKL
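Purified P. pyralis luciferase (10nM final) with 10uM D-luciferin and 10uM ATP (Km levels) in 50mM Tris acetate pH 7.5, 10mM Mg acetate, 0.01% Tween-20, 0.05% BSA; qHTS 6-point titration, ~60 µM downward; luminescence read.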
Luc counter: Kinase-Glo luciferase inhibition (counter-screen); Q27757; AID 1379; Kinase-Glo luciferase, ATP luminescence, 8 min; 200,000 tested, 0.28% active; Potency, µM (doses to about 38.3 µM), without a hit: at the highest dose activity change, negative = inhibition, hits mostly inhibitors; note: % is set by controls: 0 for no effect and ±100 for the full control effect; nearly all actives have a fitted effect of over 60% in size
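Compounds were added to a substrate mix at pH 7.2 (50 mM imidazole, 10 uM ATP, within the enzyme's linear range), followed by Kinase-Glo detection reagent; luminescence was measured after 8 minutes at ambient temperature.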
Rab9 prom act: activators of Rab9 promoter | Huh7 Rab9 promoter-luciferase reporter, luminescence, 24 h | Potency, µM (series often up to 9.22 µM), without a hit: at the highest dose activation, negative = inhibition, hits mostly activators | 320,000 tested, 2.8% active | AID 485297; note: % of control where 0% means no effect; nearly all actives have a fitted effect of over 60% in size
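Huh7 reporter line, Rab9 promoter upstream of luciferase. Compound exposure 24 h at 37 °C in reduced-serum medium with 10% FBS. Read-out: luminescence.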
NPC1 promoter act: activates the NPC1 promoter | Huh7 NPC1 promoter luciferase reporter, 24 h | 320,000 tested, 2.4% active | AID 485313 | Potency, µM (series often up to 9.22 µM), for inactives: top-dose activation, usual class: activators; note: % of control where 0% means no effect; nearly all actives have a fitted effect of over 60% in size
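Luciferase expression driven by the NPC1 promoter was measured in stably transfected Huh7 cells after a 24 h compound incubation, using a luciferase reagent and a luminescence read.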
SMN2 splice up: increases expression of the SMN2 splice variant; HEK293 SMN2-luciferase splicing reporter, luminescence, 30-36 h; Potency, µM (titrated, usually from 46.1 µM), for inactives: at the highest dose activity change, positive = activation, most hits filed as activators; 210,000 tested, 2.8% active; note: % of control where 0% means no effect; nearly all actives have a fitted effect of over 55% in size
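HEK293 cells carry an SMN2 […]–luciferase reporter in which exon 7 inclusion puts luciferase in frame. Cells were plated 10-12 h before compound addition, then incubated 30-36 h at 37C. ONE-Glo luminescence was read; sodium butyrate at 4.5 mM final served as control.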
Numbers without * were called inactive; ? = inconclusive; · = no result shown; [ ] = remark or other dose. Calls come from the whole dose curve; as a rule, active = well fitted curve in the direction sought with a large enough effect; inconclusive = small, poorly fitted or top-dose-only effect, or another doubt; inactive = no such curve, though single readings can be large; an effect the other way counts as inactive or inconclusive. Potency is the fitted concentration of half-maximal effect.

SMILES	ELG1 genotoxic	FLuc modulator	Luc counter	Rab9 prom act	NPC1 promoter act	SMN2 splice up
Cc1cc(C)nc(-n2nc(C)c(Sc3ccc(F)cc3)c2N)n1	?	10.7µM*	-15.4%	3.55µM*	2.51µM*	15.8µM*
C(=N\c1nc2ccccc2n1CCN1CCCCC1)/c1ccc2c(c1)OCO2	2.5%	-10.5%	-3.7%	-1.5%	10.1%	-5.5%
CCOC(=O)c1c(NC(=O)c2ccc(S(=O)(=O)N(C)C3CCCCC3)cc2)sc2c1CCN(C(C)C)C2	·	-1.1%	·	·	·	·
COc1ccc(/C=N\NC(=O)c2cccc(Br)c2)c(OC)c1	-2.8%	3.8%	-2.8%	1.4%	-2.8%	·
COc1ccc(NC(=O)CN(c2ccccc2OC)S(C)(=O)=O)c(OC)c1	·	-2.8%	·	·	·	2.6%
CCOC(=O)Nc1sc2c(c1C(N)=O)CCC(C)C2 (stereo not drawn)	13.4%	?	-0.6%	9.3%	1.1%	·
CCn1nc(C(=O)OCC(=O)c2c[nH]c3ccccc23)c2ccccc2c1=O	2.7%	23.9µM*	-3.2%	0.8%	4.7%	-9.6%
O=C(CSc1nccn1-c1cccc(Cl)c1)Nc1cccc(C(F)(F)F)c1	·	-1.7%	·	·	·	·
NC(=O)CSc1nc2cc3c(cc2c(=O)n1CCCCCC(=O)NCc1ccc2c(c1)OCO2)OCO3	·	0.4%	·	·	·	·
O=c1[nH]cnc2c1nc(Cl)n2C1OC(CO)C(O)C1O (stereo not drawn)	·	·	0.0%	·	·	-5.3%
Cc1cc(C)n2nc(C(=O)Nc3ccc4c(c3)CCC4)nc2n1	?	13.5µM*	-6.5%	3.55µM*	?	11.2µM*
COC(=O)C(Cc1ccc(O)cc1)NC(=O)c1ccccc1 (stereo not drawn)	-0.2%	19µM*	-16.0%	-3.4%	-5.2%	29.4%
CCCCC/C=C\C/C=C\C/C=C\C/C=C\CCCCCC(N)=O	·	·	-0.4%	·	·	4.8%
COc1ccc(N2CCN(C(=O)c3cc(-c4cccs4)nc4ccccc34)CC2)cc1	-13.9%	?	3.9%	-1.5%	0.8%	-11.0%
COc1ccc(S(=O)(=O)c2cn(C)c3ccc(C)cc3c2=O)cc1	·	-1.2%	·	·	·	-8.9%
O=C(Nc1nc2ccc(Cl)cc2s1)c1ccc(Br)o1	?	2.39µM*	-4.6%	1.12µM*	3.55µM*	11.2µM*
Cc1c(OCc2ccc(C(=O)O)o2)ccc2c3c(c(=O)oc12)CCC3	?	19µM*	-2.8%	1.9%	-1.5%	12.0%
COc1ccc(NC(=O)Cn2ncc3c([nH]c4ccccc43)c2=O)cc1Cl	·	-0.8%	·	·	·	·
N/C(=N\OC(=O)c1ccc(Cl)cc1)c1cccnc1	8.91µM*	1.35µM*	-22.7%	3.0%	17.5%	7.9%
CC[C@]1(O)C[C@@H]2CN(CCc3c([nH]c4ccccc34)[C@](C(=O)OC)(c3cc4c(cc3OC)N(C=O)[C@H]3[C@@](O)(C(=O)OC)[C@H](C(=O)OC)[C@@]5(CC)C=CCN6CC[C@]43[C@H]65)C2)C1	·	·	1.5%	·	·	·
CCS(=O)(=O)c1ccc2oc(Nc3cccc(OC)c3)nc2c1	7.1%	16.9µM*	-8.5%	?	9.6%	17.0%
Cn1cc(Cl)c(C(=O)Nc2nc3ccccc3s2)n1	0.461µM*	0.953µM*	?	?	?	1.78µM*
COc1n[nH]c(C(=O)NCc2ccccc2)c1[N+](=O)[O-]	0.2%	?	-2.0%	-0.3%	-1.1%	6.0%
CC(C)CN(CCCNC(=O)c1cc(=O)[nH]c2ccc(S(=O)(=O)N3CCCCCC3)cc12)CC(C)C	·	2.3%	·	·	·	·
Cc1nc(N2CCCC2)c2c(C(=O)N3CCN(c4cccc(Cl)c4)CC3)c(C)oc2n1	·	-9.1%	·	·	·	·
SMILES	ELG1 genotoxic	FLuc modulator	Luc counter	Rab9 prom act	NPC1 promoter act	SMN2 splice up
COC(=O)C(Cc1ccccc1)NC(=O)c1ccc(C)cc1 (stereo not drawn)	-9.4%	6.01µM*	8.7%	4.7%	-4.1%	-7.5%
c1csc(-c2nc3ccccc3[nH]2)c1	15.0%	30.1µM*	-15.0%	?	?	12.6µM*
O=C(CNc1ccccc1)N/N=C/c1ccc2c(c1)OCO2	2.2%	?	1.3%	3.2%	5.4%	6.8%
Cc1cc(Cl)ccc1NC(=O)Cn1nnc2sc(-c3ccccc3)cc2c1=O	·	-0.8%	·	·	·	1.4%
O=C(NC(=S)NCC1COc2ccccc2O1)c1ccccc1 (stereo not drawn)	-0.3%	?	2.8%	-0.4%	-0.1%	-32.7%
O=C(Nc1nc2c(F)cc(F)cc2s1)c1ccc(S(=O)(=O)N2CCc3ccccc32)cc1	·	-15.5%	·	·	·	·
N/C(Cn1cncn1)=N\OC(=O)c1ccc(Cl)cc1	4.0%	4.0%	-1.3%	1.9%	-2.7%	-1.7%
C/C(=N\NC(=O)c1cc2c(s1)CCC(C)C2)c1ccncc1 (stereo not drawn)	7.5%	9.53µM*	-1.3%	13.0%	3.3%	26.6%
Cc1nc(SCC(=O)N(C)C2CCS(=O)(=O)C2)c2ccccc2n1 (stereo not drawn)	-4.3%	·	·	·	·	·
COc1ccc(S(=O)(=O)N2CCC(C(=O)Nc3nccs3)CC2)cc1	?	12µM*	·	?	2.82µM*	·
O=C(N/N=C/c1ccco1)c1cc(-c2cccc3ccccc23)n[nH]1	8.9%	16.9µM*	-2.8%	-2.6%	22.5%	-15.1%
CCn1c(-c2ccc(N(C)C)cc2)nc2ccccc21	1.6%	0.849µM*	-10.8%	?	?	12.6µM*
CCOC(=O)c1c(C)[nH]c(C)c1C(=O)CSc1nnc(-c2ccco2)n1Cc1ccccc1	-29.6%	-1.1%	0.4%	-1.6%	9.2%	35.5µM*
O=C(c1cnn(-c2ccccc2)c1)c1ccccc1O	?	2.39µM*	-13.9%	3.16µM*	?	?
O=C(CSC1=Nc2ccccc2N=C(c2ccc(F)cc2)C1)NCc1ccccc1	·	-8.9%	·	·	·	·
Cc1ccc2c(c1)N(C(=O)Nc1cccc3c1CCCC3)CC(C)O2 (stereo not drawn)	·	-6.0%	·	·	·	·
CCOc1ccc(C(=O)NCC(=O)OCC(=O)Nc2ccccc2OC)cc1	1.6%	23.9µM*	-3.4%	-3.4%	-0.3%	-2.0%
COc1ccc(C(=O)Nc2cccc(C(C)=O)c2)c(OC)c1OC	?	12µM*	-2.0%	22.7%	19.5%	-3.2%
O=C(CCCN1C(=O)/C(=C/c2ccccc2Cl)SC1=S)Nc1cccnc1	-10.3%	13.5µM*	·	-31.6%	-22.1%	·

High-throughput results (PubChem BioAssay)
